Bioassay records as filed in PubChem BioAssay.
An excerpt weighted towards active compounds, which were near 19% of everything screened.
HT1080NT lethal – qHTS for induction of synthetic lethality in tumor cells producing 2HG: qHTS for the HT-1080-NT fibrosarcoma cell line. HT-1080-NT fibrosarcoma viability, CellTiter-Glo ATP luminescence, 48 h. Potency, µM (highest dose often 46.1 µM), for the others: at the top dose activity, negative = less viability, actives largely listed as cytotoxic. AID 686970, 2013. 1.6% of 360,000 active;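 further: NT is the 2HG producing partner of a matched IDH1 knockdown line; potency means the concentration at half of the fitted maximal effect; 0% = DMSO-treated cells and -100% = media-only wells without cells; nearly all actives have a fitted effect of over 55% in size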
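HT-1080-NT fibrosarcoma cells (2HG-overproducing), 750 cells/well in RPMI with 5% FBS, dosed after 2 h and incubated 48 h at 37C. CellTiter-Glo luminescence normalized to DMSO and no-cell wells; concentration-response curves fitted and classed.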
TDP1 cell noCPT – qHTS for Inhibitors of human tyrosyl-DNA phosphodiesterase 1 (TDP1): qHTS in cells in absence of CPT. DT40 Tdp1-/- hTDP1 cells, no CPT, ATP luminescence, 48 h. Potency, µM (top dose mostly 46.2 µM), inactives show at the top dose activity change, negative = growth inhibition, usual class: inhibitors. 15% of 420,000 active. AID 686978, 2013; further: potency means the concentration at half of the fitted maximal effect; nearly all actives have a fitted effect of over 55% in size
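Growth of hTDP1-complemented DT40 Tdp1-knockout cells is measured by ATP luminescence after at least 48 hr compound exposure at 37 °C, with DMSO substituting for the 20 nM CPT used in the parallel screen.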
DT40 TDP1 CPT – qHTS for Inhibitors of human tyrosyl-DNA phosphodiesterase 1 (TDP1): qHTS in cells in presence of CPT. chicken DT40 Tdp1-/-;hTDP1 cells + 20 nM CPT, ATP luminescence, 48 h. 12% of 420,000 active. AID 686979, 2013. Potency, µM (series often up to 46.2 µM), for inactives: at the highest dose activity change, negative = growth inhibition, hits mostly inhibitors; further: potency means the concentration at half of the fitted maximal effect; nearly all actives have a fitted effect of over 55% in size
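Chicken DT40 Tdp1-/- cells complemented with human TDP1, 400 cells/well, exposed to compounds plus 20 nM camptothecin for at least 48 h at 37 C; viability read as ATP content by CellTiter-Glo luminescence.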
HT1080 IDH1KD tx – qHTS for induction of synthetic lethality in tumor cells producing 2HG: qHTS for the HT-1080-IDH1KD cell line; HT-1080 IDH1 knockdown viability, ATP luminescence, 48 h; Potency, µM (series often up to 46.1 µM), without a hit: at the top dose activity, negative = toxicity, hits mostly cytotoxic; 2% of 360,000 active; AID 686971, 2013;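 further: potency means the concentration at half of the fitted maximal effect; 0% = DMSO wells and -100% = cell-free medium wells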
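CellTiter-Glo luminescence after 48 h compound exposure at 37 degrees C of IDH1-knockdown HT-1080 cells in 5% FBS RPMI. %Activity scaled between DMSO wells and cell-free media wells, with curves fitted and assigned curve classes.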
ELG1 DNA repair – qHTS screen for small molecules that inhibit ELG1-dependent DNA repair in human embryonic kidney (HEK293T) cells expressing luciferase-tagged ELG1 | 2.3% of 330,000 active | AID 504467, 2011 | HEK293T ELG1-luciferase reporter, luminescence, 16 h; DNA damage induced by 5-fluorouridine | Potency, µM (doses to about 46.1 µM), for inactives: at the top dose activity change, negative = inhibition, usual class: inhibitors; further: potency means the concentration at half of the fitted maximal effect; nearly all actives have a fitted effect of over 55% in size
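DMSO vehicle served as the neutral condition. Each well held 2,000 cells given 5-fluorouridine plus compound; after 16 hr at 37 °C/5% CO2, ONE-Glo was added and luciferase measured 30 min later.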
IL-1B inflam inh – qHTS for Inhibitors of Inflammasome Signaling: IL-1-beta AlphaLISA Primary Screen; AID 743279, 2014; 4.7% of 360,000 active; activity change, % at 57.5 µM; THP-1 LPS/ATP IL-1B secretion, AlphaLISA, 16 h; stronger effect = lower value; in the data active means activity change below about -50%; inconclusive means mostly about -30% to -49%
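Secreted IL-1B measured by AlphaLISA bead assay after 16 h compound exposure of THP-1 cells; compounds (final up to 57.5 uM) added 1 h before LPS (250 ng/mL) and ATP (1.25 mM) stimulation; lower signal means less secretion.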
Active calls of the source: *. Unless noted, the call rests on the fitted dose curve; in most records, active means well fitted curve in the direction sought with a large enough effect; inconclusive means small, poorly fitted or top-dose-only effect, or another doubt; inactive means no such curve, though single readings can be large; an effect the other way counts as inactive or inconclusive. Unless noted, on the % scale 0 is the no-effect control and ±100 the full control effect.

Screening CCN(CC)S(=O)(=O)c1cc(NC(=O)C(C)N2CCc3ccccc32)ccc1C (stereo unspecified) returned HT1080NT lethal inconclusive, TDP1 cell noCPT 26µM*, DT40 TDP1 CPT inconclusive, HT1080 IDH1KD tx -24%, ELG1 DNA repair inconclusive and IL-1B inflam inh inconclusive.
For Fc1ccc(-c2cn(-c3ccccc3)c3[n+]2CCS3)cc1 the results were HT1080NT lethal inconclusive, TDP1 cell noCPT 23µM*, DT40 TDP1 CPT inconclusive, HT1080 IDH1KD tx -2%, ELG1 DNA repair 21µM* and IL-1B inflam inh -13.
Cc1nc2[nH]c(=S)[nH]c2c(=O)[nH]1 was read as HT1080NT lethal 7%, TDP1 cell noCPT -3%, DT40 TDP1 CPT 6%, HT1080 IDH1KD tx 4% and IL-1B inflam inh 21.
Screening CN(CCCCOc1ccc(F)cc1)Cc1ccccc1 returned HT1080NT lethal 1%, TDP1 cell noCPT -2%, DT40 TDP1 CPT -15%, HT1080 IDH1KD tx 0%, ELG1 DNA repair -22% and IL-1B inflam inh -28.
`CCOC(=O)c1ccc(Nc2nc(N)c3cc(OC)c(OC)cc3n2)cc1` gave HT1080NT lethal -2%, TDP1 cell noCPT 21µM*, DT40 TDP1 CPT 7.3µM*, HT1080 IDH1KD tx 0%, ELG1 DNA repair -24% and IL-1B inflam inh -10.
Screening Cc1nc(C(F)(F)F)ccc1C(=O)N1CCC1(C)C(=O)NS(=O)(=O)c1cccc(C#N)c1 (stereo unspecified) returned HT1080NT lethal 14%, TDP1 cell noCPT 8%, DT40 TDP1 CPT 18%, HT1080 IDH1KD tx 11% and IL-1B inflam inh 56.
`COc1ccc(CCC(C)NCC2CCCCC2)cc1` (stereo unspecified) gave HT1080NT lethal -23%, TDP1 cell noCPT 18µM*, DT40 TDP1 CPT inconclusive, HT1080 IDH1KD tx -7%, ELG1 DNA repair 2% and IL-1B inflam inh -18.
`CC(=O)Nc1ccc(S(=O)(=O)NCCc2cn3nc(C)c(C)nc3n2)cc1` gave HT1080NT lethal 6%, TDP1 cell noCPT -6%, DT40 TDP1 CPT -12%, HT1080 IDH1KD tx 8%, ELG1 DNA repair 30% and IL-1B inflam inh -2.
CS(=O)(=O)N(Cc1ccccc1)c1ccccc1C(=O)N1CCN(c2ccccc2)CC1 was read as HT1080NT lethal 0%, TDP1 cell noCPT 16µM*, DT40 TDP1 CPT 21µM*, HT1080 IDH1KD tx -13%, ELG1 DNA repair -1% and IL-1B inflam inh 0.
For CCOC(=O)C1(CC2CCCCO2)CCN(Cc2cn[nH]c2-c2cccc(F)c2)CC1 (stereo unspecified) the results were HT1080NT lethal 1%, TDP1 cell noCPT 10µM*, DT40 TDP1 CPT 16µM*, HT1080 IDH1KD tx -1%, ELG1 DNA repair -6% and IL-1B inflam inh 22.
Screening CCN1C(Nc2ccccc2)=NC[C@@H]1CC(C)C returned HT1080NT lethal -8%, TDP1 cell noCPT 10%, DT40 TDP1 CPT 1%, HT1080 IDH1KD tx -9%, ELG1 DNA repair inconclusive and IL-1B inflam inh 11.
For Cc1cc(SCC#N)n2nc(C)c(-c3ccccc3)c2n1 the results were HT1080NT lethal -29%, TDP1 cell noCPT -25%, DT40 TDP1 CPT -29%, HT1080 IDH1KD tx -26%, ELG1 DNA repair 23µM* and IL-1B inflam inh -60*.
`Cc1cc(S(=O)(=O)NC2CCCC2)ccc1F` gave HT1080NT lethal 0%, TDP1 cell noCPT inconclusive, DT40 TDP1 CPT -13%, HT1080 IDH1KD tx -3%, ELG1 DNA repair 10% and IL-1B inflam inh 13.
For Cc1c(Cl)cccc1NC(=O)CSc1nccn1C the results were HT1080NT lethal 22%, TDP1 cell noCPT 19%, DT40 TDP1 CPT -8%, HT1080 IDH1KD tx 9%, ELG1 DNA repair 10% and IL-1B inflam inh -16.
`COc1ccc(CN(C)C(=O)Cc2ccc(S(=O)(=O)N3CCOCC3)s2)cc1OC` gave HT1080NT lethal -9%, TDP1 cell noCPT inconclusive, DT40 TDP1 CPT -3%, HT1080 IDH1KD tx -5%, ELG1 DNA repair -4% and IL-1B inflam inh -16.
For Nc1nc(Cl)cc(-c2ccccc2)n1 the results were HT1080NT lethal 2%, TDP1 cell noCPT -15%, DT40 TDP1 CPT 3%, HT1080 IDH1KD tx 0%, ELG1 DNA repair 17% and IL-1B inflam inh -50*.
CCCCn1cnc2c(SCc3ccccn3)nc(N)nc21 was read as HT1080NT lethal 2%, TDP1 cell noCPT -1%, DT40 TDP1 CPT 9%, HT1080 IDH1KD tx 2% and IL-1B inflam inh -75*.
`CN(Cc1ccccc1)C(=O)[C@@H]1CCCN1C(=O)[C@@H]1CCCN1C(=O)c1cccc2ccccc12` gave HT1080NT lethal 13%, TDP1 cell noCPT 18µM*, DT40 TDP1 CPT inconclusive, HT1080 IDH1KD tx 6% and IL-1B inflam inh 12.
For CC1CCC(NC(=O)c2ccc3c(c2)N(Cc2ccccc2F)C(=O)c2ccccc2S3=O)CC1 (stereo unspecified) the results were TDP1 cell noCPT -23% and DT40 TDP1 CPT inconclusive.
For Cc1cc(Cl)ccc1OCC(=O)NN1C(=O)C2C3C=CC(C3)C2C1=O (stereo unspecified) the results were HT1080NT lethal 13%, TDP1 cell noCPT -6%, DT40 TDP1 CPT 22%, HT1080 IDH1KD tx 7%, ELG1 DNA repair 0% and IL-1B inflam inh -14.
c1ccc(CCc2nn3c(Cn4nnc5ccccc54)nnc3s2)cc1 was read as HT1080NT lethal -13%, TDP1 cell noCPT inconclusive, DT40 TDP1 CPT inconclusive, HT1080 IDH1KD tx 0%, ELG1 DNA repair 9% and IL-1B inflam inh inconclusive.
`CN(Cc1ccccc1)C(=O)CSc1nc2ccccc2n1Cc1ccccc1F` gave TDP1 cell noCPT 6.5µM* and DT40 TDP1 CPT inconclusive.
